The results in this text go back to PubChem BioAssay (Tox21).

Structures are written as SMILES. Values without a mark were called inactive. Active and inactive are the calls of the source. Calls come from the whole dose curve; as a rule, active = well fitted curve in the direction sought with a large enough effect in the repeat runs; inconclusive = weak or mixed curves; inactive = flat fitted curve, though single readings scatter.
% is set by controls: 0 for no effect and ±100 for the full control effect.

This test can be described thus: qHTS assay to test for compound auto fluorescence at 460 nm (blue) in HepG2 cell free culture (AID 720685). As to conditions: Cell-free culture medium, blue autofluorescence 405/460 nm; series mostly up to 46 µM; fluorescence, % of fluorescent control: at the top concentration. In short, it runs like this: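 Compound (23 nL) or DMSO pinned into cell-free MEM with 10% FBS; blue fluorescence read at 405/460 nm excitation/emission, expressed as auto-fluorescence equivalency to triamterene.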
Regarding `CCN(CC)CCOc1ccc(-c2nc3cc(Cl)ccc3s2)cc1`, the “fluorescence, % of fluorescent control” value is 0.0047%.

With `O=C(O)CCC/C=C\C[C@@H]1[C@@H](/C=C/[C@@H](O)COc2cccc(C(F)(F)F)c2)[C@H](O)C[C@@H]1O`, the “fluorescence, % of fluorescent control” value was -0.0115%.

In the case of `OCC(O)COc1ccc(Cl)cc1` (centres undefined), the “fluorescence, % of fluorescent control” value was -0.0432%.

Regarding `CC(Oc1ccccc1)C(=O)N[C@@H]1C(=O)N2[C@@H]1SC(C)(C)[C@@H]2C(=O)O` (some centres undefined), the “fluorescence, % of fluorescent control” value was 0.0111% [at 18.6 µM].

With `C=CCNC1=C2C[C@@H](C)C[C@H](OC)[C@H](O)[C@@H](C)/C=C(\C)[C@H](OC(N)=O)[C@@H](OC)/C=C\C=C(/C)C(=O)NC(=CC1=O)C2=O`, the “fluorescence, % of fluorescent control” value is -0.102%.

On to `COCC(=O)Nc1cc(Sc2ccccc2)ccc1N=C(NC(=O)OC)NC(=O)OC`, for which the “fluorescence, % of fluorescent control” value was -0.0573%.

As to `CCCCCCCCCCCCCCCC(=O)OC[C@@H](O)[C@H]1OC[C@H](O)[C@H]1O`, the “fluorescence, % of fluorescent control” value is 0.085%.

On to `CCN(CC)Cc1cc(Nc2ccnc3cc(Cl)ccc23)ccc1O`, for which the “fluorescence, % of fluorescent control” value is -0.0978% [at 18.6 µM].

`C=CC[C@@H]1/C=C(\C)C[C@H](C)C[C@H](OC)[C@H]2O[C@@](O)(C(=O)C(=O)N3CCCC[C@H]3C(=O)O[C@H](/C(C)=C/[C@@H]3CC[C@@H](O)[C@H](OC)C3)[C@H](C)[C@@H](O)CC1=O)[C@H](C)C[C@@H]2OC`: the “fluorescence, % of fluorescent control” value was 0.0232%.

`CN(C)CCC=C1c2ccccc2C(C)(C)c2ccccc21`: the “fluorescence, % of fluorescent control” value is -0.144%.

`CN1CC(O)c2cc(N=NC(N)=O)c(O)cc21` (centres undefined): the “fluorescence, % of fluorescent control” value was -0.325%.

With `CCOC(=O)Cc1cccc(-c2cc(CCCCCCc3ccc(O[C@H]4O[C@H](COC(C)=O)[C@@H](OC(C)=O)[C@H](OC(C)=O)[C@@H]4OC(C)=O)c(-c4cccc(CC(=O)OCC)c4)c3)ccc2O[C@H]2O[C@H](COC(C)=O)[C@@H](OC(C)=O)[C@H](OC(C)=O)[C@@H]2OC(C)=O)c1`, the “fluorescence, % of fluorescent control” value is -0.0241%.

Turning to `CCCC(=O)O[C@]1(C(=O)COC(C)=O)CC[C@H]2[C@@H]3C[C@H](F)C4=CC(=O)C=C[C@]4(C)[C@@]3(F)[C@@H](O)C[C@@]21C`, the “fluorescence, % of fluorescent control” value is 0.0162%.

For `C=C1CC2C3CCC4=CC(=O)C=C[C@]4(C)[C@@]3(F)[C@@H](O)C[C@]2(C)[C@@]1(O)C(=O)COC(C)=O` (some centres undefined), the “fluorescence, % of fluorescent control” value was 0.06%.

With `C[C@H]1[C@@H](OC(=O)CCC(=O)O)O[C@@H]2OC3(C)CC[C@H]4[C@H](C)CC[C@@H]1[C@@]24OO3`, the “fluorescence, % of fluorescent control” value is -0.0236%.

On to `OCCO[C@@H]1[C@@H](O)[C@H](O)[C@@H](CO)O[C@@H]1O`, for which the “fluorescence, % of fluorescent control” value is -0.0888%.

For the compound `CN[C@@H]1[C@H](O[C@H]2[C@H](O[C@H]3[C@H](O)[C@@H](O)[C@H](N=C(N)N)[C@@H](O)[C@@H]3N=C(N)N)O[C@@H](C)[C@]2(O)C=O)O[C@@H](CO)[C@H](O)[C@H]1O`, the “fluorescence, % of fluorescent control” value was -0.0564%.

For the compound `O=C(Cc1cccs1)N[C@@H]1C(=O)N2C(C(=O)[O-])=C(C[n+]3ccccc3)CS[C@H]12`, the “fluorescence, % of fluorescent control” value is 1.61%.

As for `Clc1cc(Cl)c(OCC#CI)cc1Cl`, the “fluorescence, % of fluorescent control” value was 0.0115%.

Take `C[N@+]12CCCC[C@@H]1CCC(=C(c1cccs1)c1cccs1)C2`: the “fluorescence, % of fluorescent control” value is -0.021%.

As to `CC1(O)CCC(C(C)(C)O)CC1` (centres undefined), the “fluorescence, % of fluorescent control” value is 0.0213%.

Turning to `CC#CCC(C)[C@H](O)/C=C/[C@@H]1[C@H]2c3cccc(CCCC(=O)O)c3O[C@H]2C[C@H]1O` (some centres undefined), the “fluorescence, % of fluorescent control” value is -0.0967%.

As to `CCN(CC)CCCC(C)Nc1cc(/C=C/c2ccccc2Cl)nc2cc(Cl)ccc12` (centres undefined), the “fluorescence, % of fluorescent control” value was 0.735%.

With `CCCCC(=O)OCC(=O)[C@]1(O)Cc2c(O)c3c(c(O)c2[C@@H](O[C@H]2C[C@H](NC(=O)C(F)(F)F)[C@H](O)[C@H](C)O2)C1)C(=O)c1c(OC)cccc1C3=O`, the “fluorescence, % of fluorescent control” value is -0.136%.

`CC1(C)S[C@@H]2[C@H](NC(=O)C3(N)CCCCC3)C(=O)N2[C@H]1C(=O)O`: the “fluorescence, % of fluorescent control” value was -0.0197%.

Turning to `CC[C@]1(O)CC2CN(CCc3c([nH]c4ccccc34)[C@@](C(=O)OC)(c3cc4c(cc3OC)N(C)[C@H]3[C@@](O)(C(N)=O)[C@H](O)[C@]5(CC)C=CCN6CC[C@]43[C@@H]65)C2)C1` (some centres undefined), the “fluorescence, % of fluorescent control” value was 0.114%.

For the compound `CC(=O)Nc1ccc(NC(=S)NC(=O)c2ccc(C(C)(C)C)cc2)cc1`, the “fluorescence, % of fluorescent control” value was -0.0246%.

As to `CO[C@H]1O[C@@H]2O[C@@]3(C)CC[C@H]4[C@H](C)CC[C@@H]([C@H]1C)[C@@]24OO3`, the “fluorescence, % of fluorescent control” value is 0.133%.

As to `OC(CN1CCCCC1)c1cc(-c2ccccc2)on1` (centres undefined), the “fluorescence, % of fluorescent control” value was 0.0508%.

Consider `CC(C)(C)C1(O)CCN2CC3c4ccccc4CCc4cccc(c43)C2C1` (centres undefined), for which the “fluorescence, % of fluorescent control” value is 0.0459%.

With `NC[C@@H]1O[C@H](O[C@H]2[C@@H](O)[C@H](O[C@@H]3[C@@H](O)[C@H](N)C[C@H](N)[C@H]3O[C@H]3O[C@H](CO)[C@@H](O)[C@H](O)[C@H]3N)O[C@@H]2CO)[C@H](N)[C@@H](O)[C@@H]1O`, the “fluorescence, % of fluorescent control” value is -0.0643%.

For the compound `CN(C)c1ccc(C(=C2C=CC(=[N+](C)C)C=C2)c2c(O)c(S(=O)(=O)[O-])cc3cc(S(=O)(=O)O)ccc23)cc1`, the “fluorescence, % of fluorescent control” value was -0.0127%.

Consider `CCN(CC)CCOC(=O)c1ccc(N)cc1Cl`, for which the “fluorescence, % of fluorescent control” value is 0.0824%.

`CCCCCCCCCCCCCCCCCC(=O)[O][Al]`: the “fluorescence, % of fluorescent control” value was -0.0573%.

In the case of `CCC(C)[C@H]1O[C@]2(C=C[C@@H]1C)C[C@@H]1C[C@@H](C/C=C(\C)[C@@H](O[C@H]3C[C@H](OC)[C@@H](O[C@H]4C[C@H](OC)[C@H](NC(C)=O)[C@H](C)O4)[C@H](C)O3)[C@@H](C)/C=C/C=C3\CO[C@@H]4[C@H](O)C(C)=C[C@@H](C(=O)O1)[C@]34O)O2` (some centres undefined), the call was inactive.

Regarding `CC(C)NCC(O)COc1ccccc1-n1cccc1` (centres undefined), the “fluorescence, % of fluorescent control” value was -0.145%.

`CC(C)(C)NC(=O)[C@H]1CC[C@H]2[C@@H]3CC=C4C=C(C(=O)O)CC[C@]4(C)[C@H]3CC[C@]12C`: the “fluorescence, % of fluorescent control” value was 0.514%.

As for `CC1=C(/C=C/C(C)=C/C=C/C(C)=C/C=C/C=C(C)/C=C/C=C(C)/C=C/C2=C(C)C(=O)CCC2(C)C)C(C)(C)CCC1=O`, the “fluorescence, % of fluorescent control” value was 0.0879%.

On to `CCOC(=O)c1cc(-c2ccccc2)nc2ccc(C)cc12`, for which the “fluorescence, % of fluorescent control” value was -0.0969%.
